# RGS4 inhibitor: blocks human RGS4-accelerated GTP hydrolysis | Transcreener GDP fluorescence polarization, RGS4-accelerated GTP hydrolysis | Potency, µM (top dose mostly 114 µM), for inactives: at the top dose activity change, negative = inhibition, actives largely listed as inhibitors | actives 0.039% (n = 390,000) | AID 504845; active means well fitted inhibition curve with a large enough effect; inconclusive means small, poorly fitted or top-dose-only effect; inactive means no such curve, though single readings can be large or run the other way; further: potency means the concentration at half of the fitted maximal effect; on the % scale 0 is the no-effect control and ±100 the full control effect; nearly all actives have a fitted effect of over 75% in size
# Target sequence (P49798 whole entry, looked up): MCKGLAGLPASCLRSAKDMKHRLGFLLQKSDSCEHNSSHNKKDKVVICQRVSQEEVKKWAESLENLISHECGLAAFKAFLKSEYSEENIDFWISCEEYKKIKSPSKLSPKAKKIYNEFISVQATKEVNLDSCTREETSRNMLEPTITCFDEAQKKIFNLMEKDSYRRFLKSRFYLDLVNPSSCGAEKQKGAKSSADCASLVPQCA
#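 MLSMR compounds (23 nl, pin-transferred) preincubated 10 min at room temperature with a 500nM (2x) first reagent, then RGS4 at 900nM (2x) plus Transcreener GDP mix added; fluorescence polarization (620/688 nm) read before and after 90 min at 30 °C.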
# PI4K2A inh: PI4K2A (human) kinase inhibition; Q9BTU6; AID 1346378; activity change, negative = inhibition, % at 76.9 µM; purified PI4K2A, ADP-Glo luminescence, 1 h; stronger effect = lower value; actives 0.13% (n = 420,000); in the data active means activity change below about -50%; inconclusive means mostly about -30% to -49%;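 further: -100% = wells without enzyme as full effect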
#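 PI4K2A activity was measured by ADP-Glo luminescence: enzyme (4 ug/mL stock) and phosphatidylinositol (1.2 mM stock) in Tris pH 7.5/MgCl2/EGTA/Triton X-100 buffer were reacted with ATP (300 microM stock) for one hour at ambient temperature.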
# LDHA inh: blocks human lactate dehydrogenase A. activity change, % (values are at about 110 or 230 µM). AID 1347041. P00338. purified LDHA, NADH/diaphorase-resazurin fluorescence; stronger effect = lower value. actives 0.15% (n = 480,000); in the data active means activity change below about -30%; inconclusive means mostly about -25% to -30%;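 further: plate controls were DMSO wells for no effect and wells without enzyme for full effect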
#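 Human LDH5 (2 nM) was incubated with 0.06 mM NADH and 0.2 mM pyruvate for 5 min at room temperature in Tris pH 7.4. Remaining NADH was coupled through diaphorase/resazurin, and resorufin fluorescence was read at 0 and 20 min.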
# pAkt inh: inhibitors of Akt phosphorylation; Neuro2A IGF-stimulated pAkt S473 HTRF, 20 min; stronger effect = lower value; activity change, % for hits at 50 µM; actives 0.32% (n = 360,000); AID 651550; in the data active means activity change below about -80%; inconclusive means mostly about -51% to -80%; further: on the % scale 0 is the no-effect control and ±100 the full control effect
#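 Single-point screen (50 µM final compound) in Neuro2A cells stimulated 20 min with 6 nM IGF at 37 deg C. After lysis, Ser473-phosphorylated Akt read by HTRF (ex 330 nm, em 615/665 nm) as the 665/615 ratio.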
# DRD3 antagonist: D3 dopamine receptor (human) antagonism | P35462 | D3R cells, DiscoveRx beta-arrestin luminescence, antagonist mode; stronger effect = lower value | max response, negative = inhibition, % | actives 2.5% (n = 360,000) | AID 652054; in the data active means max response below about -50%; inconclusive means no clear call, values can overlap the other calls; further: on the % scale 0 is the no-effect control and ±100 the full control effect
#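 Cells expressing the human receptor were seeded at 1500 cells/well, incubated overnight at 37 degrees C in 5% CO2, then exposed to library compounds with dopamine controls for 90 minutes at 37 degrees C before luminescent detection.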
# DRD3 agonist: activates the human D3 dopamine receptor; P35462; D3R DiscoveRx beta-arrestin cells, luminescence, 90 min; max activation, %; actives 0.58% (n = 410,000); in the data active means max activation above about 30%; further: 0% is about no effect
#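 Cells at 1500/well, incubated overnight, then treated with pinned compounds (dopamine as control) for 90 min at 37 degrees C. DiscoveRx reagent added for 30 - 60 minutes at room temperature; luminescence read.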
# * = called active by the depositor; i = inactive; ? = inconclusive; / = no result given. Most compounds without a hit are left out; they make up all but 2.8% or so of the library.
SMILES,RGS4 inhibitor,PI4K2A inh,LDHA inh,pAkt inh,DRD3 antagonist,DRD3 agonist
CCCNC(=O)c1ccc2c(=O)c(O)c(-c3ccc(C)cc3)[nH]c2c1,-6.6%,-1.5,4.3,i,-8.7,14.6
COc1cc2c(cc1CNC[C@H]1O[C@@H](n3cnc4c(N)ncnc43)[C@H](O)[C@@H]1O)OCO2,3.9%,-7.0,1.9,i,7.0,38.9*
COc1ccc(S(=O)(=O)NC(C)C(=O)Nc2ccccc2)cc1Cl (configuration not stated),-5.8%,-0.6,-3.3,i,4.8,-0.5
CC1(C)CC(Nc2nc3ccccc3nc2NS(=O)(=O)c2ccc3c(c2)OCCO3)CC(C)(C)N1,/,/,4.1,/,/,/
Brc1cc2[nH]cnc2c2ccccc12,15.7%,-3.4,31.8,i,18.5,45.9*
Cc1cc(/C=C(\C#N)c2ccc(F)cc2)c(C)n1C,/,/,2.4,/,/,/
COc1ccc(C2C(Oc3ccccc3C)C(=O)N2Cc2ccc(F)cc2)cc1OC (configuration not stated),-0.8%,-1.6,1.9,/,-68.6*,-11.4
CCCCC/C=N\Nc1nc(C)nc(N)n1,/,/,1.2,/,/,/
C/C(=N\NC(=S)Nc1cccc(C)c1)c1ccccc1,-45.2%,3.6,-4.0,i,-51.5*,-1.2
COc1cc(OC)c2c(C)c(CC(=O)NCCc3ccccc3F)c(=O)oc2c1,/,/,0.3,/,/,/
O=C(CCn1c(=O)sc2ccccc21)NCCC1=CCCCC1,0.7%,0.0,-9.3,/,-108.2*,-30.0
Cc1ccc(-c2nc(C#N)c(NCCN(C)C)o2)cc1,/,/,11.6,/,/,/
Cn1nnnc1SCC(=O)Nc1nc(-c2ccccc2)c(-c2ccccc2)o1,-16.6%,6.7,-6.4,i,-52.6*,-6.9
Cc1ccc2c(c1)/C(=C/c1ccccc1)C(=O)N2,-21.8%,2.4,1.2,i,-22.9,-1.5
CC(=O)Nc1cc2c(nc1C)nc(C)n2Cc1ccc(Br)cc1,-29.6%,2.0,-4.0,i,-68.5*,-2.5
O=C(O)c1ccc(CNC2CCCCC2)cc1,/,/,-3.0,/,/,/
CC1CCCC(N2CCN(Cc3cccc(Cl)c3)CC2)C1 (configuration not stated),/,/,1.3,/,/,/
O=C(Cc1cccc([N+](=O)[O-])c1)Nc1cccc(C(=O)N2CCOCC2)c1,2.1%,-8.5,-5.1,i,-51.0*,-19.2
Cc1cc(C)c2c(CC(=O)NCCc3ccccc3)coc2c1,17.5%,-6.1,-11.8,i,-4.9,34.3*
O=C(Nc1ccc(F)cc1)C(c1ccccc1OC(F)(F)F)N1CCN(c2cccc(C(F)(F)F)n2)CC1 (configuration not stated),/,-1.5,4.1,i,-54.9*,-9.8
CCn1c(SCC(=O)c2ccc(C)cc2)nnc1-c1ccoc1C,0.9%,16.4,-10.2,i,-14.3,7.5
Cc1cccnc1Nc1nc(-c2ccccn2)cs1,23.8%,-12.1,-0.5,i,-86.4*,-38.6
COc1ccc(C2/C(=C(/O)c3ccc(Cl)cc3)C(=O)C(=O)N2CCN2CCOCC2)c(OC)c1 (configuration not stated),3.8%,-4.1,9.6,i,0.0,0.9
Cc1ccccc1C(C)Nc1ccc([N+](=O)[O-])cc1C#N (configuration not stated),/,/,10.9,/,/,/
C[N+]1(C2CCC3CCC2C3O)CCCC1 (configuration not stated),-9.4%,1.2,-7.6,i,-0.1,7.9
O=C(CSc1nccn1Cc1ccc2c(c1)OCO2)Nc1nccs1,/,/,5.2,/,/,/
O=C1Cc2ccccc2Sc2ccccc21,?,4.0,6.0,i,-24.6,-5.9
OC(CN1CCOCC1)c1ccc(F)cc1 (configuration not stated),19.7%,-8.0,?,i,-20.3,0.6
COc1cc(/C=C(\C#N)C(=O)Nc2nnc(C(F)(F)F)s2)ccc1OCc1ccc(C(F)(F)F)cc1C(F)(F)F,18.9µM*,0.1,/,/,/,/
